Screens (PubChem BioAssay)
TRHR ag: qHTS for Small Molecule Agonists and Allosteric Enhancers of Human TRH Receptor: Primary Screen for Agonists; TRHR cells, calcium flux fluo-8, FDSS agonist mode; activation, % at 2 µM; 360,000 tested, 0.18% active; AID 493084, 2011; note: 0% is about no effect
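Steps: seed TRHR cells overnight; add fluo-8 no-wash Ca dye, RT 30 min–1.5 h; record 10 s baseline; pin-transfer compounds; monitor fluorescence 1 cycle/s for the agonist window. Calcium increases flag candidate agonists.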
D1 ag: Allosteric Agonists of the Human D1 Dopamine Receptor: qHTS. HEK293 T-REx D1 cells, calcium flux, agonist mode. activation, % at 2 µM. 360,000 tested, 1% active; note: 0% is about no effect
Target sequence (P21728 whole entry, looked up): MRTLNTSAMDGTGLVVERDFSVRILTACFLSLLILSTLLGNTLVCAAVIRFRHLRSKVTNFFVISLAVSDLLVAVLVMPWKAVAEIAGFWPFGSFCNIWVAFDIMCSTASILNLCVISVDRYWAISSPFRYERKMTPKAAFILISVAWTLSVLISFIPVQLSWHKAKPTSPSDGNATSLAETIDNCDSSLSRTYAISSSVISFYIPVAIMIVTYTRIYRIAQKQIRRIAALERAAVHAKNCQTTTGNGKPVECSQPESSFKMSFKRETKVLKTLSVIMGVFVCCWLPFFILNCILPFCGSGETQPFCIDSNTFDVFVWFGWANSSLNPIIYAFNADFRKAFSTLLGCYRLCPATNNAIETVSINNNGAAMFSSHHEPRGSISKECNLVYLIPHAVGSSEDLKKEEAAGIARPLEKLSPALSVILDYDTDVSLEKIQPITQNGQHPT
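Inducible HEK293 T-REx D1 cells, force-coupled to calcium signalling, were plated at 4000 cells/well with tetracycline and held overnight at 30 C. After no-wash calcium dye loading, compound-evoked calcium rise over 180 s flagged agonists.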
D1 antag: Antagonist of Human D 1 Dopamine Receptor: qHTS. D(1A) dopamine receptor (Homo sapiens), P21728. HEK293 TREx D1 cells, calcium flux, dopamine EC80; stronger effect = lower value. activity change, negative = inhibition, % at 10 µM. 360,000 tested, 3.2% active. AID 504652, 2011; in the data active = activity change below about -30%; note: % is set by controls: 0 for no effect and ±100 for the full control effect
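Tetracycline-induced HEK293 T-REx cells with force-coupled D1 receptor were loaded with a no-wash calcium dye. Compound was added after a 10 s baseline and read kinetically for 180 s; EC80 dopamine was then added and calcium flux followed another 180 s.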
TRHR PAM: qHTS for Small Molecule Agonists and Allosteric Enhancers of Human TRH Receptor: Primary Screen for Enhancers. enhancement, % at 2 µM. TRHR cells, fluo-8 calcium fluorescence, EC20 TRH enhancement. 360,000 tested, 0.66% active. AID 493056, 2011; in the data active = enhancement above about 30%; note: 0% is about no effect
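Enhancer read-out: after compound pinning and an initial kinetic agonist-mode read, an EC20 of TRH (10 nM final) was injected and fluo-8 calcium signal (Ex 480/Em 530) followed at 1 s/cycle for 100 cycles in TRHR-expressing cells.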
D1 PAM: Potentiators of Human D1 Dopamine Receptor: qHTS. 360,000 tested, 0.036% active. potentiation, % at 10 µM. D(1A) dopamine receptor (Homo sapiens), P21728. AID 504651, 2011. HEK293 TREx D1 cells, calcium flux, dopamine EC20 potentiation; in the data active = potentiation above about 30%; note: 0% is about no effect
Active calls of the source: *; nt = no result shown. Most compounds without a hit are left out; they make up all but 4.6% or so of the library. Cut-off read from the data, not from the text of the source, unless noted: active = activation above about 30%; inactive = the rest.

SMILES	TRHR ag	D1 ag	D1 antag	TRHR PAM	D1 PAM
Cc1oc(C)c2c(=O)ccc3c(c12)OC(N)=C(C#N)C3c1ccc(F)cc1 (stereo unspecified)	-0.4	37.1*	25.2	-6.6	-8.2
Fc1ccc(-n2ncc3c(NCCCc4ccccc4)ncnc32)cc1	1.0	0.0	8.6	-0.5	-1.6
O=C1Cc2cc(NS(=O)(=O)c3ccc([N+](=O)[O-])cc3)cc3c2N1CCC3	-0.7	1.2	-32.3*	-2.3	-2.0
CS(=O)(=O)c1ccc(C(=O)OCC(=O)NC(=O)C2CCCCC2)cc1[N+](=O)[O-]	0.3	7.0	-32.9*	18.5	-4.2
COc1ccc(C(=O)c2ccc(N(C)C)cc2)c(OC)c1	-1.3	0.6	4.1	4.1	2.5
CCn1c(SCC(=O)N2CCN(c3ccccc3)CC2)nc2c([nH]c3ccccc32)c1=O	0.4	0.9	12.0	-1.5	2.6
CCC(=O)N1c2ccccc2CC1C(=O)NCCN1CCN(c2ccccc2F)CC1 (stereo unspecified)	0.2	-0.7	-3.5	-0.8	-1.1
CCOC(=O)c1cc2c(N)c(C(=O)c3ccc(Br)cc3)sc2[nH]c1=O	0.0	2.3	3.5	34.7*	-8.8
CCCCn1c(=O)cc(N2CCOCC2)[nH]c1=O	0.3	2.6	-46.4*	-8.3	-7.3
Cc1ccccc1-c1noc(-c2cc3ccccc3oc2=O)n1	-0.4	1.8	-2.8	-1.3	-2.8
COc1ccc(CC(=O)NC(=S)Nc2ccc(S(=O)(=O)NC(C)(C)C)cc2)cc1	3.7	15.6	-2.5	4.3	7.1
NC(=S)Cc1ccc(Cl)cc1Cl	-0.7	3.1	2.1	-1.8	-7.0
COC(=O)c1ccc(NC(=O)CC2C(=O)N(c3ccccc3)C(=O)N2Cc2ccco2)cc1 (stereo unspecified)	0.1	0.8	4.8	18.5	-8.1
CCOc1nc(Nc2cc(Cl)ccc2OC)nc(OCC)n1	0.9	-0.2	-1.7	2.4	-3.5
COc1ccccc1NC(=O)NNC(=O)c1ccc2ccccc2c1O	0.4	6.5	-35.6*	-2.2	1.2
COC(=O)CN1C(=S)N(c2ccc(OC)cc2)C(=O)/C1=C/c1ccc(N2CCOCC2)cc1	10.1	33.1*	nt	-2.9	-4.2
CCOc1ccccc1NC(c1nnc(-c2ccccc2)o1)c1ccc(F)cc1Cl (stereo unspecified)	0.9	2.2	3.4	-7.8	-3.4
CCN(CCNC(=O)C1CCCN(Cc2nc(-c3ccc(OC)cc3)oc2C)C1)c1ccccc1 (stereo unspecified)	-0.9	-0.8	0.4	10.2	3.9
Cc1ccc(N(C)C(=O)Cn2cnc3onc(-c4ccc(F)cc4)c3c2=O)cc1C	1.4	0.5	1.7	12.5	6.0
COc1cccc(NC(=O)C2CC2)c1	0.0	6.8	11.7	5.9	-6.2
Cc1ccc2nc3n(c(=O)c2c1)-c1cc(Cl)ccc1C(=O)NC3Cc1ccccc1 (stereo unspecified)	-0.6	1.6	-37.5*	-0.1	0.2
N#CCCN(C(=O)COC(=O)c1ccc(S(=O)(=O)N2CCCC2)cc1)c1cccc(Cl)c1	1.4	31.2*	-6.4	-3.6	-2.3
CCN1C(=O)c2ccccc2S(=O)c2ccc(C(=O)N3CCN(c4ccc(F)cc4)CC3)cc21 (stereo unspecified)	-0.4	0.7	10.4	-1.2	0.4
COc1ccc(CN(C(=O)Nc2ccccc2)c2ccccn2)cc1OC	0.0	1.0	2.3	18.3	2.5
O=c1c2sc3ccccc3c2n(Cc2ccccc2F)c(=O)n1-c1ccccc1Cl	-0.3	1.0	3.4	19.8	9.5
SMILES	TRHR ag	D1 ag	D1 antag	TRHR PAM	D1 PAM
COc1ccccc1N1CCN(Cc2cn[nH]c2-c2ccc(F)cc2)CC1	-0.6	60.2*	3.7	12.5	-4.0
O=C(CC1N=C2c3ccccc3N=C(SCc3ccc(Cl)cc3)N2C1=O)NCCc1ccccc1 (stereo unspecified)	0.2	2.9	18.0	2.2	-5.1
CCN(c1ccccc1)C(CNS(=O)(=O)c1ccccc1)c1ccccc1 (stereo unspecified)	0.4	3.6	-2.9	3.2	-1.6
Cn1nc(C(F)(F)F)c(CO)c1Sc1ccc(F)cc1	0.1	0.8	12.3	30.2*	1.4
Cc1ccc(N(C)S(=O)(=O)c2ccc(-c3coc(C)n3)cc2)cc1	-0.3	0.4	-38.6*	-3.2	-5.5
CN(CC(=O)Nc1ccc([N+](=O)[O-])cc1Br)Cc1c(F)cccc1Cl	0.2	11.7	-32.5*	-5.8	0.9
Cc1cc(C)nc(N/N=C/C2=C(N3CCOCC3)C(=C/c3ccccc3)/CC2)n1	-0.7	0.0	-44.6*	-2.1	-11.6
CC(=O)NC12CC3CC(C1)CC(C(=O)N1CCN(S(=O)(=O)c4cccc(C(F)(F)F)c4)CC1)(C3)C2	-0.2	38.2*	-28.5	8.5	-10.2
Cc1nc2ccc(S(=O)(=O)Nc3ccc(-c4nc5cccnc5s4)cc3)cc2s1	-0.5	-3.6	-54.5*	3.6	-4.8
O=C(NC1CCCCC1)c1ccc(CS(=O)Cc2ccccc2Cl)o1 (stereo unspecified)	-0.2	-0.6	-63.8*	-3.4	-2.1
COc1ccc(-c2cc(C(F)(F)F)n3nc(C(=O)Nc4cccc(Cl)c4C)cc3n2)cc1	1.5	-0.1	-8.4	38.7*	-3.9
Cc1ccc(OCC(=O)N(Cc2ccc(Cl)cc2)CC2CCCO2)cc1C (stereo unspecified)	0.8	3.7	3.3	-13.5	1.2
O=C(O)c1ccc(S(=O)(=O)N(Cc2ccc(F)cc2)C2CCCCC2)cc1	-0.5	5.1	-20.1	37.9*	-5.0
O=C(N/N=C/c1ccc(O)cc1)c1cc(-c2ccccc2)nc2ccccc12	-0.2	1.4	4.9	12.8	-3.4
COc1ccccc1N(CC(=O)NCCSc1ccccc1)S(=O)(=O)c1ccc(C)cc1	0.4	30.7*	-17.1	-5.9	1.3
COc1cc(CNC23CC4CC(CC(C4)C2)C3)ccc1OCc1ccccc1	6.1	85.3*	-40.4*	-3.4	2.5
CCc1ccc(NC(=O)Cc2csc(COc3cccc(C)c3)n2)cc1	0.2	7.6	-10.8	-1.9	1.9
CCCCCCCN1C/C=C\C(c2ccc(OC)cc2)N(Cc2ccc(F)cc2)C(=O)[C@H]1Cc1ccccc1 (stereo partly specified)	0.7	9.5	-9.7	-1.9	-1.2
CN(N)c1nc(C(F)(F)F)nc2ccccc12	-0.5	-1.0	-3.0	-0.2	3.0
COC(=O)CCCNC(=O)c1ccc(OS(=O)(=O)c2cc([N+](=O)[O-])ccc2C)cc1	-0.7	62.8*	-11.5	1.8	4.0
Cc1nn2c(-c3cccc(NC(=O)c4ccco4)c3)nnc2c2ccccc12	-1.4	0.4	2.9	13.5	2.1
S=c1[nH]nc(-c2ccc3ccccc3n2)n1-c1cc(Cl)cc(Cl)c1	-0.9	41.4*	-25.7	-1.6	-11.3
COc1ccccc1NC(=O)C1CCCN(c2nnc(C)c3c(C)n(-c4ccccc4)nc23)C1 (stereo unspecified)	-0.6	1.8	-5.7	-0.4	-1.5
Cc1nccn1CCOc1ccccc1Cl	0.0	7.2	-34.5*	-5.3	-7.4
Cc1cc(Nc2cccc(Cl)c2)nc2ccc(NC(=O)COc3ccc(Cl)cc3)cc12	0.2	2.6	5.3	-2.3	-0.4
